Test [1] can be described thus: NCI Yeast Anticancer Drug Screen. Data for the rad50 strain (AID 155).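 Further: 0% = growth of vehicle-only cultures of the same strain.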 Conditions: S. cerevisiae rad50 strain growth inhibition; at 50.0 µM; hits give high values. Put shortly:
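A DNA repair-deficient yeast mutant serves as the test organism; compound-induced growth inhibition is calculated against vehicle-treated cells.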

Test [2] can be described thus: NCI Yeast Anticancer Drug Screen. Data for the mec2-1 strain (AID 157). The following applies: S. cerevisiae mec2-1 strain, at 50.0 µM, hits give high values. In short, it runs like this: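 Growth inhibition is read against vehicle-treated controls after compound exposure of the mec2-1 yeast strain, which is defective in DNA damage repair or cell cycle control.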
The nature of test [3]: NCI Yeast Anticancer Drug Screen. Data for the sgs1 mgt1 strain (AID 161).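 Further: 0% = growth of cultures given vehicle only.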 The following applies: S. cerevisiae sgs1 mgt1 strain, at 50.0 µM, hits give high values. Put shortly: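 Compounds are added to genetically altered yeast, and growth is compared with cultures given vehicle alone to give percent inhibition.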
Test [4] in a line: NCI Yeast Anticancer Drug Screen. Data for the cln2 rad14 strain (AID 165).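 Further: 0% = growth equal to vehicle treated cultures.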 The following applies: S. cerevisiae cln2 rad14 strain, at 50.0 µM, hits give high values. Put shortly:
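Growth inhibition, relative to vehicle-treated controls, is the read-out. The test organism is a yeast strain with defined genetic alterations, cln2 rad14.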

A short description of test [5]: NCI Yeast Anticancer Drug Screen. Data for the bub3 strain (AID 167). The following applies: S. cerevisiae bub3 mutant strain, at 50.0 µM, hits give high values. Put shortly:
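Inhibition values come from growth of compound-treated mutant yeast normalised to vehicle-treated controls.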

Test [6] can be described thus: NCI Yeast Anticancer Drug Screen. Data for the mlh1 rad18 strain (AID 175). The following applies: S. cerevisiae mlh1 rad18 strain growth inhibition; at 50.0 µM; hits give high values. Put shortly: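 Cells of a genetically altered yeast strain, deficient in DNA damage repair, were treated with compound. Their growth was then compared with that of vehicle-treated cultures to give inhibition.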

About 79,000 compounds went through this panel and 15% of them were active in at least one assay; those are over-represented in the sample as a whole. Values without a mark were called inactive. The source made the active and inactive calls. No stated cut-off is given here; in the data, active means growth inhibition above about 70%; inactive means the rest.

Regarding `Nc1nc2c(C(=O)c3cccs3)nnn2c2cccc(Cl)c12`, the growth inhibition was -21.1% in test [1]; -21.1% in test [2]; -21.9% in test [3]; -12.2% in test [4]; -14.8% in test [5]; -2.25% in test [6].

Turning to `Cc1c(C)c(O)c(SC(CC(=O)O)C(=O)O)c(C)c1O` (stereo not drawn), the growth inhibition in test [1] is 14.8%; in test [2] it was 37.8%; in test [3], 41.1%; in test [4] it was 1.65%; in test [5], 21.7%; in test [6], 44.1%.

Regarding `COC(=O)c1c2c(cc3c1CC1(Cc4ccccc4C1)C3)CCC2`, the growth inhibition was 1.15% in test [1]; 11.6% in test [2]; 17% in test [3]; 0.6% in test [4]; 2.6% in test [5]; 18.6% in test [6].

Take `O=[N+]([O-])c1ccccc1SCl`: the growth inhibition was 11.7% in test [1]; 5.5% in test [2]; 5.05% in test [3]; -21.9% in test [4]; 2% in test [5]; 6.7% in test [6].

As for `COC(=O)C1(CC(=O)c2ccc(N3CCN(c4ccc(C(=O)CC5(C(=O)OC)NC(=S)NC(=O)C5C#N)cc4)CC3)cc2)NC(=S)NC(=O)C1C#N` (stereo not drawn), the growth inhibition in test [1] is -19.5%; in test [2], -0.6%; in test [3], -21.4%; in test [4] it was 3.95%; in test [5], -18%; in test [6], -17.1%.

Take `COC(=N)Cc1cc(OC)cc(OC)c1`: the growth inhibition was -2.45% in test [1]; 6.4% in test [2]; 7.45% in test [3]; -12.7% in test [4]; 21.2% in test [5]; -6.6% in test [6].

As to `C[CH2][Ge]([CH2]C)[CH2]C.C[CH2][Ge]([Cl])[CH2]C`, the growth inhibition was 76.3% (active) in test [1]; 3.45% in test [2]; 52.9% in test [3]; -10.2% in test [4]; 41.8% in test [5]; 74.5% (active) in test [6].

Regarding `CC1CCCCNC1=S` (stereo not drawn), the growth inhibition was -6.95% in test [1]; 19.6% in test [2]; 19.9% in test [3]; 6.6% in test [4]; 17.8% in test [5]; 27.1% in test [6].

For the compound `C=C(C)C(=O)N1c2ccc(OC)cc2CC1C(=O)OCC` (stereo not drawn), the growth inhibition is -1.6% in test [1]; 16.6% in test [2]; 7.05% in test [3]; 12.8% in test [4]; 15.8% in test [5]; 4.55% in test [6].

`CC(=O)N1C(=O)NC(=O)C1(C)c1cccs1` (stereo not drawn): the growth inhibition in test [1] was 23.2%; in test [2] it was -8.9%; in test [3] it was 2.9%; in test [4] it was -75.1%; in test [5], 2%; in test [6], 1.2%.

For the compound `NC(=O)c1nnsc1N/N=C/c1ccc([N+](=O)[O-])cc1`, the growth inhibition in test [1] is 8.85%; in test [2], 25.9%; in test [3], -25.1%; in test [4], -2.05%; in test [5], -20.1%; in test [6] it was -5.1%.

As to `Cc1ccc2nc[nH]c(=O)c2c1`, the growth inhibition in test [1] is -1.1%; in test [2], 13.3%; in test [3] it was 7.85%; in test [4], -70.6%; in test [5], 19.4%; in test [6], -12.8%.

`COc1cc(C(=O)C/C(CCC(=O)Nc2ccc(Cl)cc2Cl)=N/NC(=O)C(N)=O)ccc1O`: the growth inhibition in test [1] was -12.8%; in test [2], -2.45%; in test [3] it was -34.8%; in test [4], 22.4%; in test [5], -1.45%; in test [6], -20.4%.

As to `C1=Cc2ccccc2Nc2ccccc21`, the growth inhibition in test [1] was -1.9%; in test [2] it was -7.35%; in test [3], -10.8%; in test [4] it was 1.65%; in test [5] it was -11.9%; in test [6], -23.5%.

Take `N#Cc1ccc(OCCCCCOc2ccc([N+](=O)[O-])cc2)cc1`: the growth inhibition in test [1] was 19.4%; in test [2] it was 11.6%; in test [3], 8.65%; in test [4], 12.8%; in test [5], 13.9%; in test [6], 4.4%.

Consider `CC(=O)OC(Cn1cncn1)(Cn1cncn1)c1ccc(Cl)cc1Cl`, for which the growth inhibition was 43.6% in test [1]; 32.5% in test [2]; 58.3% in test [3]; 46.8% in test [4]; 39.8% in test [5]; 56.7% in test [6].

Consider `COc1cc(/C=C/C=C2\CC(C)C/C(=C\C=C\c3ccc(O)c(OC)c3)C2=O)ccc1O` (stereo not drawn), for which the growth inhibition in test [1] was 9%; in test [2], 8.3%; in test [3] it was 6.05%; in test [4], 18.2%; in test [5], 0.85%; in test [6], 8.2%.

In the case of `COc1ccc(C2CN=NN2c2ccc([N+](=O)[O-])cc2)cc1` (stereo not drawn), the growth inhibition in test [1] was -18.4%; in test [2], -16.6%; in test [3], -9.15%; in test [4], 28.2%; in test [5], 46.1%; in test [6], -18%.

The values are drawn from PubChem BioAssay (NCI).
